We go through seven compounds from PubChem BioAssay AID1036 (National Center for Advancing Translational Sciences (NCATS), 2008).

Records with an inconclusive call do not appear. Calls of active or inactive are those of the source. The call rests on the fitted dose curve.

A short description of the test: NSCLC 1 Cell Viability Secondary Assay for qHTS Assay for Epigenetic Modulator. The note with it: NSCLC 1 cells viability, MTS absorbance, 4 days. An excerpt:
NIH Molecular Libraries Screening Centers Network [MLSCN] NIH Chemical Genomics Center [NCGC] MLSCN Grant: 1 X01 MH079860-01 Assay Provider: Elisabeth D. Martinez, University of Texas SW Medical Center NCGC Assay Overview: This secondary assay characterizes selected actives identified in the qHTS of the Locus Derepression (LDR) assay (PubChem AID 597). The LDR assay detects the derepression of a GFP reporter that is stably integrated in a region of the genome of murine c127i mammary cells that is presumably silenced. Compounds that cause derepression of the locus to express GFP are identified by enumerating GFP positive cells using a laser-scanning microplate cytometer. Selected LDR actives were assayed for killing of NSCLC 1, a patient-derived nonsmall cell lung carcinoma line. Known epigenetic drugs, like histone deacetylase inhibitors, can block cancer cell growth. NSCLC 1 cell viability was measured using Cell Titer 96 AQueous One (Promega), an assay which detects the ability of metabolically active cells to reduce a tetrazolium salt substrate (MTS), into a soluble formazan product that can be measured by colorimetry.
NCGC Assay Protocol Summary NSCLC 1 cells were plated in 96-well flat bottom tissue culture dishes (Corning) and grown overnight at 37 C and 5% CO2, then treated with compounds, incubated 4 days, and assayed for viability using the Cell Titer 96 AQueous One kit (Promega) according to the manufacturer's protocol. Absorbance at 490 nm and 650 nm (reference) was measured by a Spectra Max (Molecular Devices). Data were normalized to the untreated control (100% viability). Each cell line was tested in one or two independent assays, each containing 4 or 8 replicates. For further details, see R.L. Johnson, W. Huang, A. Jadhav, C.P. Austin, J. Inglese, E.D. Martinez, A Quantitative High-Throughput Screen Identifies Potential Epigenetic Modulators of Gene Expression, Analytical Biochemistry (2007), doi: 10.1016/j.ab.2007.12.028
As for `CC(C)C(=O)NC(c1ccco1)c1cc([N+](=O)[O-])c2cccnc2c1O` (configuration not stated), the Potency was 8000 nM (active).
On the same count and under the same terms, the figure for `CC(C)C(=O)NC(c1ccco1)c1ccc2cccnc2c1O` (configuration not stated) is 1000 nM (active).
Same read-out and setting: in the case of `CC(C)C(=O)NC(c1ccc(N(C)C)cc1)c1ccc2cccnc2c1O` (configuration not stated) it was 300 nM (active).
For the compound `O=C(CSc1cccc2cccnc12)NCc1ccccc1`, the call was inactive.
For the compound `O=Nc1ccc(O)c2ncccc12`, the Potency was 4000 nM (active).
Turning to `CC(/C=C/C(=O)NO)=C\[C@@H](C)C(=O)c1ccc(N(C)C)cc1`, the Potency was 100 nM (active).
Regarding `CN1C(=S)SC(c2ccccc2)N(C)C1c1ccccc1` (configuration not stated), the outcome was inactive.
